Data on 8 molecules can be found in PubChem BioAssay (NCI).

The panel holds about 83,000 compounds, 20% with a hit somewhere; the sample as a whole holds those more often.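 Testing used 96-well plates and a 48-hour single-concentration exposure. Example: -40 means 40% of the starting cells died.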 Values without a mark were called inactive. Calls of active or inactive are those of the source. How the source made its calls: active means growth percent below 10; inactive means the rest.

What all share (test): NCI-60 one-dose screen, 48 h (100 = growth as untreated, 0 = no growth, -100 = all killed)
What all share (conditions): 10 µM unless noted

The test system of assay [1] is NCI-H23 lung.
Assay [2] deals with NCI-H226 lung.
Assay [3] relates to NCI-H322M lung.
In assay [4] the test system is HOP-62 NSCLC.
The test system of assay [5] is NCI-H460 lung.
The test system of assay [6] is HOP-92 NSCLC.
Assay [7] has as its system NCI-H522 lung.
In assay [8] the test system is A549/ATCC NSCLC.
Assay [9] has as its system 786-0 renal.
For assay [10], the system named is COLO 205 colon.
The test system of assay [11] is DU-145 prostate.
Assay [12] concerns K-562 leukemia.
Assay [13] deals with MALME-3M melanoma.
In assay [14] the test system is MDA-MB-231 breast.
For assay [15], the system named is RXF 393 renal.
Assay [16] has as its system SF-268 CNS.
Assay [17] concerns SF-295 CNS.
Assay [18] concerns SF-539 CNS.
Assay [19] has as its system UACC-257 melanoma.
Assay [20] deals with M14 melanoma.

For `O=C(N/N=C/C=C\c1ccccc1)C(=O)N/N=C/C=C/c1ccccc1`, the growth in [1] is 103%; in assay [2] it was 111%; in assay [3] it was 123%; in assay [4] it was 107%; in assay [5], 117%; in assay [6] it was 115%. Also, the growth is 124% in [7]; 109% in [8]; 104% in assay [9]; 122% in assay [10]; 112% in [11]; 113% in assay [12]. In addition, the growth in assay [13] is 117%; in assay [14], 111%; in [15], 127%; in [16], 105%; in [17], 104%; in assay [18], 114%. The growth in assay [19] was 106%; in assay [20] it was 107%.
For the molecule `CCCCCCCCCCCCCCCCCCNC(=O)[C@H]1CSC(c2ccc(OC)cc2O)N1` (some centres undefined), the growth in assay [1] was 83.3%; in [2] it was 90.4%; in assay [3], 67.5%; in assay [4], 63.9%; in [5], 13.4%; in assay [6], 66%. Besides, the growth in assay [7] was 65.8%; in assay [8], 73.8%; in assay [9], 82.2%; in assay [10], 97.1%; in assay [11] it was 22.5%; in assay [12], 25.7%. In addition, the growth was 96.6% in assay [13]; 38.1% in [14]; 32.5% in assay [15]; 50.6% in [16]; 93% in assay [17]; 66% in assay [18]. Further, the growth was 88.3% in assay [19] and 65.3% in assay [20].
For the molecule `COc1ccc(-c2ccc(-c3ccc(C(=N)N)cn3)s2)cc1OC`, the growth was 94% in assay [1]; 96.3% in assay [2]; 97.7% in [3]; 91.4% in assay [4]; 99.5% in assay [5]; 69.3% in [6]. The growth is 100% in assay [7]; 100% in assay [8]; 100% in assay [9]; 103% in assay [10]; 97.5% in assay [11]; 41.8% in [12]. For the same molecule, the growth was 94.9% in assay [13]; 89% in [14]; 121% in [15]; 101% in assay [16]; 99.1% in assay [17]; 83.4% in [18]. The growth in assay [19] was 114%; in [20], 97.4%.
With `N=c1ccc2nc3ccc(N)cc3sc-2c1`, the growth in assay [1] was 12.8%; in assay [2], 87.8%; in assay [3] it was 51.6%; in assay [4], 15%; in assay [5] it was 43.6%; in assay [6] it was 40.6%. Also, the growth in assay [7] is 12.8%; in assay [8], 7.01% (active); in [9] it was 59.1%; in assay [10], 0.589% (active); in assay [11], 89.4%; in assay [12], 26.6%. Besides, the growth in [13] was 31.8%; in assay [14], 17%; in assay [15] it was 73.5%; in assay [16], 39.7%; in [17], 35.5%; in [18] it was 2.29% (active). The figures for the growth in assay [19] and in assay [20] were 2.21% (active) and 13.8%, respectively.
With `CCCCCc1cc[n+](CC(=O)c2ccc([N+](=O)[O-])cc2)cc1`, the growth is 69.6% in assay [1]; 96.5% in assay [2]; 107% in assay [3]; 79.8% in assay [4]; 49.6% in assay [5]; 51.7% in assay [6]. Further, the growth in assay [7] is 45.7%; in [8] it was 78.9%; in [9], 96.5%; in [10], -5.18% (active); in assay [11] it was 79.2%; in [12] it was 34.7%. For the same molecule, the growth is 85.2% in [13]; 70% in assay [14]; 97.6% in assay [15]; 87.3% in assay [16]; 95.2% in assay [17]; 96.9% in assay [18]. In assay [19], the growth is 35.6%.
Consider `COc1ccc(-c2nc(/C=N/Nc3cc(C)nc4ccc(Br)cc34)c(C)o2)cc1`, for which the growth in assay [1] was -41.9% (active); in assay [2], -37.4% (active); in [3], -96.2% (active); in assay [4] it was 64.5%; in assay [5] it was -80.6% (active); in [6], -84.3% (active). Further, the growth in [7] is -58.4% (active); in [8] it was -61% (active); in [9], -81.5% (active); in [10] it was -75.6% (active); in assay [11], -90.2% (active); in [12], -49.1% (active). The growth in assay [13] is -84.6% (active); in assay [14] it was -89.2% (active); in assay [15] it was -90.9% (active); in [16] it was -72.9% (active); in [17] it was -90.4% (active); in [18], -96.1% (active). Also, the growth in assay [19] was 108%; in [20] it was 1.07% (active).
As for `COc1ccc(C2=C(c3cc(OC)c(OC)c(OC)c3)C(=O)CC2)cc1`, the growth in [1] was 14.2%; in assay [2] it was 46.5%; in [3] it was 47.8%; in [4], 38.1%; in [5], 0.331% (active); in assay [6], 40%. The growth was -35.5% (active) in assay [7]; 24.7% in assay [8]; 28.9% in [9]; -27.9% (active) in assay [10]; -19.3% (active) in [11]; 20.5% in assay [12]. The growth in [13] is 35.3%; in assay [14], 17.2%; in [15] it was 1.23% (active); in assay [16] it was 33%; in [17], 9.47% (active); in assay [18], 0.222% (active). Moreover, the growth in assay [19] was 65.4%; in assay [20] it was 2.99% (active).
Regarding `COc1cc(NC(N)=NCCC(C)(C)Oc2ccc(C(F)(F)F)cc2)ncc1C#N`, the growth in assay [1] was 1.1% (active); in [2], 60.3%; in [3] it was 20.5%; in assay [4], 31%; in assay [5] it was -79.3% (active); in [6], -10.6% (active). The growth was -83.7% (active) in assay [7]; -42.6% (active) in assay [8]; 7.56% (active) in [9]; -87.8% (active) in assay [10]; -32.6% (active) in assay [11]; -43.7% (active) in assay [12]. Also, the growth in [13] is -81.2% (active); in assay [14], -54.4% (active); in assay [15] it was -50.4% (active); in assay [16] it was 30.8%; in [17], -40.7% (active); in assay [18], 11.7%. The results for the growth in [19] and in assay [20] were -46.2% (active) and -68.3% (active), respectively.
